# Assay results: PubChem BioAssay (NCATS)
# Where “and” joins values, the source holds several entries; their conditions need not be identical. Identical values can stand only once. Inconclusive results are not listed. A call without a number means that no potency is given here. Where a structure was tested more than once in an assay, its records may differ in their call. Unmarked numbers belong to inactive results. Calls of active or inactive are those of the source. Calls follow the shape of the dose curve; as a rule, active = well fitted curve in the direction sought with a large enough effect; inconclusive = small, poorly fitted or top-dose-only effect, or another doubt; inactive = no such curve, though single readings can be large; an effect the other way counts as inactive or inconclusive.
# Assays:
# [1] = molecular target: Cytochrome P450 3A7 (Homo sapiens) (UniProt P24462); test: Cytochrome P450 family 3 subfamily A member 7 (CYP3A7) small molecule antagonists: luciferase biochemical qHTS assay (AID 1963596); also: nearly all actives have a fitted effect of over 40% in size
# Cytochrome P450 3A7 (Homo sapiens), sequence (P24462 whole entry, looked up): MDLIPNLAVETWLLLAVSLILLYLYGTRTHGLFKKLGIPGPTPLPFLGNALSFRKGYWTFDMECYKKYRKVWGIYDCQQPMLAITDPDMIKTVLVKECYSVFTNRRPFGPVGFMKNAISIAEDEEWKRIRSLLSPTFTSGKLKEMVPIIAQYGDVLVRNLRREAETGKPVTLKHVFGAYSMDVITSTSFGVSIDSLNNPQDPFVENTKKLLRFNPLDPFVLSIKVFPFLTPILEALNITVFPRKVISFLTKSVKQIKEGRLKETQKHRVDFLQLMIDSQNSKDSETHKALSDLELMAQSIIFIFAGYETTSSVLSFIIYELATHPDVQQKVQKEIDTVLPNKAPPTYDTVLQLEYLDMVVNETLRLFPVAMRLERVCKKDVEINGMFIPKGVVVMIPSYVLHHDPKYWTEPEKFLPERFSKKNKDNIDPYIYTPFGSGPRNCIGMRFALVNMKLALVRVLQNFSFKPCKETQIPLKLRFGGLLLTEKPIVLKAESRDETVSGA
# How it was run: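 Recombinant CYP3A7 P450-Glo luminescent assay: enzyme-proluciferin substrate mix preincubated with compound 10 min at room temperature, reaction started with NADPH regeneration system for 1 h. Luciferin detected by luminescence; ketoconazole as positive control.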
# [2] = Viability qHTS for spleen associated tyrosine kinase inhibitor (SYKi) naive MV4-11 cells (AID 1963823); also: nearly all actives have a fitted effect of over 40% in size
# How it was run: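 CellTiter-Glo luminescence, 10 min room-temperature incubation, gave viability. Cells: naive MV4-11 (500/well), treated 72 hr at 37 C, 5% CO2.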
# [3] = Viability qHTS for spleen associated tyrosine kinase inhibitor (SYKi) drug resistant MV4-11 cells (AID 1963824); also: nearly all actives have a fitted effect of over 35% in size; also: potency is read from the fitted curve at half-maximal effect
# How it was run: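 SYK inhibitor-resistant MV4-11 AML cells, 500 per well, added to predispensed compounds and incubated 72 hr at 37 C, 5% CO2. Viability measured by CellTiter-Glo luminescence after 10 min at room temperature.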
# [4] = Quantitative highthroughput screen to assess conditional lethalithy of NOMO1 cells grown in RPMI1640 with untreated serum (RPMI+s) (AID 1963876); also: nearly all actives have a fitted effect of over 35% in size; also: potency is read from the fitted curve at half-maximal effect
# How it was run: (§1)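 Each medium arm—HPLM with 10% dialyzed FBS, or RPMI1640 with 5 mM glucose and 10% untreated or dialyzed FBS—was screened against an 11-point, 3-fold compound titration for 48 h at 37 °C, with CellTiter-Glo luminescence as endpoint.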
# [5] = Quantitative highthroughput screen to assess conditional lethalithy of NOMO1 cells grown in RPMI1640 with dialyzed fetal bovine serum (RPMI+ds) (AID 1963877); also: nearly all actives have a fitted effect of over 30% in size; also: potency is read from the fitted curve at half-maximal effect; as to Viability: series mostly up to about 46 µM
# How it was run: as §1
# [6] = Quantitative highthroughput screen to assess conditional lethalithy of NOMO1 cells grown in Human Plasma-Like Medium with dialyzed fetal bovine serum (HPLM+ds) (AID 1963878); also: nearly all actives have a fitted effect of over 35% in size; also: potency is read from the fitted curve at half-maximal effect
# How it was run: as §1
# [7] = Quantitative highthroughput screen to assess conditional lethalithy of P12 Ichikawa cells grown in Human Plasma-Like Medium with dialyzed fetal bovine serum (HPLM+ds) (AID 1963879); conditions: Potency: viability; also: nearly all actives have a fitted effect of over 35% in size; also: potency is read from the fitted curve at half-maximal effect; as to Viability: series mostly up to about 46 µM
# How it was run: as §1
# [8] = Quantitative highthroughput screen to assess conditional lethalithy of P12 Ichikawa cells grown in RPMI1640 with dialyzed fetal bovine serum (RPMI+ds) (AID 1963880); conditions: Potency: P12-Ichikawa viability; also: nearly all actives have a fitted effect of over 35% in size; also: potency is read from the fitted curve at half-maximal effect
# How it was run: as §1
# [9] = Quantitative highthroughput screen to assess conditional lethalithy of P12 Ichikawa cells grown in RPMI1640 with untreated serum (RPMI+s) (AID 1963881); conditions: Potency: viability; also: nearly all actives have a fitted effect of over 35% in size; also: potency is read from the fitted curve at half-maximal effect; as to Viability: series mostly up to about 46 µM
# How it was run: as §1
# [10] = Cellular viability qHTS for adrenocortical cancer (ACC) cell line SW-13 (AID 1963989); conditions: SW-13 ACC cells viability, CellTiter-Glo, 48 h; activity (max response): stronger effect = lower value;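 also: cells grown in serum-free medium with ITS supplement; nearly all actives have a fitted effect of over 65% in size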
# How it was run: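 Luminescent ATP read-out (CellTiter-Glo, 20 min at room temperature) measured metabolically competent SW-13 cells after 48 h compound treatment. Final concentrations spanned up to 46 uM; bortezomib served as positive control.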
# [11] = Cellular viability qHTS for adrenocortical cancer (ACC) cell line NCI-H295R (AID 1963990); also: nearly all actives have a fitted effect of over 60% in size
# How it was run: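 IC50 and maximal efficacy derive from four-parameter logistic modelling of titration curves, with reads scaled between DMSO-only wells (0%) and doxorubicin hydrochloride (100% inhibition). Compounds spanned up to 46 uM over 48 h.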
# [12] = Quantitative highthroughput screen to assess conditional lethalithy of SEM cells grown in Human Plasma-Like Medium with dialyzed fetal bovine serum (HPLM+ds) (AID 1963882)
# How it was run: as §1
# [13] = Quantitative highthroughput screen to assess conditional lethalithy of SEM cells grown in RPMI1640 with unreated serum (RPMI+s) (AID 1963883); also: nearly all actives have a fitted effect of over 35% in size
# How it was run: as §1
# [14] = Quantitative highthroughput screen to assess conditional lethalithy of SEM cells grown in RPMI1640 with dialyzed fetal bovine serum (RPMI+ds) (AID 1963884)
# How it was run: as §1
Structure (SMILES),Potency [1],Potency [2],Potency [3],Potency [4],Potency [5],Potency [6],Potency [7],Potency [8],Potency [9],activity (max response) [10],Potency [11],Potency [12],Potency [13],Potency [14],"viability, % of control [3]"
NS(=O)(=O)c1cc(Cl)c(Cl)c(S(N)(=O)=O)c1,inactive,inactive,inactive,inactive,inactive,inactive,inactive,inactive,inactive,-6.34%,inactive,,,,
O=C(c1ccccc1)c1ccc2n1CCC2C(=O)O (centres undefined),inactive,inactive,inactive,inactive,inactive,inactive,2.35 µM (active),4.18 µM (active),3.72 µM (active),8.29% and -6.52%,inactive,,,,
NC(=O)c1cnccn1,inactive,inactive,inactive,inactive,inactive,inactive,inactive,inactive,inactive,14.3% and 8.02%,inactive,inactive,inactive,inactive,
CN(C)c1nc(Cc2ccc(NC(=O)c3ccc(C(F)(F)F)cc3)cc2)nc(N(C)C)c1CC(=O)O,inactive,inactive,inactive,inactive,inactive,inactive,inactive,inactive,inactive,,,inactive,inactive,inactive,
CNS(=O)(=O)CCc1ccc2[nH]cc(C3CCN(C)CC3)c2c1,inactive,inactive,inactive,inactive,inactive,inactive,inactive,inactive,inactive,-14.7%,inactive,inactive,inactive,inactive,
CCOCC(O)COc1ccc(NC(=O)CC[S+](C)C)cc1 (centres undefined),inactive,inactive,inactive,inactive,inactive,inactive,inactive,inactive,inactive,1.78% and -20%,inactive,inactive,inactive,inactive,
CN[C@@H](C)C(=O)N[C@H]1CN(C(=O)CC(C)C)CC[C@H]2CC[C@@H](C(=O)NC(c3ccccc3)c3ccccc3)N2C1=O,inactive,inactive,5.8 µM (active) and 2.35 µM (active),1.32 µM (active),2.64 µM (active),1.05 µM (active),8.33 µM (active),11.8 µM (active),8.33 µM (active),-12.1%,inactive,,,,
C[C@@H]1CN(c2c(F)c(F)c3c(=O)c(C(=O)O)cn(C4CC4)c3c2F)C[C@H](C)N1,inactive,inactive,4.61 µM (active),,,,,,,12.9%,inactive,,,,79.8% [at 9.25 µM]
CN1CCN(c2c(F)cc3c(=O)c(C(=O)O)cn(CCF)c3c2F)CC1,inactive,inactive,inactive,inactive,inactive,inactive,inactive,inactive,inactive,-1.49%,,inactive,inactive,inactive,
Clc1cccc(Cl)c1NC1=NCCN1,inactive,inactive,inactive,inactive,inactive,inactive,inactive,inactive,inactive,13.1%,inactive,,inactive,inactive,
CCN[C@H]1C[C@H](C)S(=O)(=O)c2sc(S(N)(=O)=O)cc21,inactive,inactive,inactive,inactive,inactive,inactive,inactive,inactive,inactive,3.89% and 5.72%,inactive,inactive,inactive,inactive,
Nc1ccn([C@@H]2CS[C@H](CO)O2)c(=O)n1,inactive,inactive,inactive,inactive,inactive,inactive,inactive,inactive,inactive,7.41%,inactive,inactive,inactive,inactive,
O=c1oc2c(O)c(O)cc3c(=O)oc4c(O)c(O)cc1c4c23,inactive,inactive,inactive,inactive,inactive,inactive,inactive,inactive,inactive,9.27% and 2.22%,inactive,,inactive,inactive,
N#Cc1ccc(C(c2ccc(C#N)cc2)n2cncn2)cc1,inactive,inactive,inactive,inactive,inactive,inactive,inactive,inactive,inactive,2.79%,inactive,inactive,,inactive,
CCN1C[C@H](C)n2c(c(O)c3c(=O)n(Cc4ccc(F)c(Cl)c4)nc(C(=O)NC)c32)C1=O,inactive,inactive,inactive,23.5 µM (active),,16.6 µM (active),inactive,inactive,inactive,,,inactive,inactive,inactive,
